# Test results published in PubChem BioAssay (Tox21).
# Inconclusive results are not listed. Entries that show only a call come without a potency. A number with no mark means an inactive call. Activity calls are given as the source filed them. Unless noted, calls come from the whole dose curve; as a rule, active = well fitted curve in the direction sought with a large enough effect in the repeat runs; inconclusive = weak or mixed curves; inactive = no such curve, though single readings can be large; an effect the other way counts as inactive or inconclusive.
# Columns and labels:
# [1] = qHTS assay to identify small molecule agonists of the vitamin D receptor (VDR) signaling pathway - cell viability counter screen (AID 743224); note: series mostly up to about 63 µM; nearly all actives have a fitted effect of over 50% in size
# Method in brief: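 Counter screen run in the same wells as the VDR-bla reporter assay: CellTiter-Glo luminescence, 30 min at room temperature, after 16 h compound treatment at 37C of cells pre-plated for 4 h.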
# [2] = qHTS assay to identify small molecule agonists of the NFkB signaling pathway (AID 1159509; active = well fitted curve in the direction sought with a large enough effect in the signal ratio in the repeat runs, not every such curve was filed as active; the % refers to the signal ratio; note: series mostly up to about 61 µM)
# Method in brief: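 Pathway activation was measured in ME-180 cells stably expressing beta-lactamase under NF-kB response element control. Substrate cleavage was read as the 460/530 nm emission shift after 5 hr compound incubation.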
# [3] = qHTS assay to identify small molecule agonists of the NFkB signaling pathway - cell viability counter screen (AID 1159515; calls by dose curve; note: series mostly up to about 61 µM; nearly all actives have a fitted effect of over 55% in size)
# Method in brief: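 Read by CellTiter-Glo luminescence (30 min, room temperature) in the wells also used for the beta-lactamase FRET read. ME-180 NFkB-bla cells at 2,000 per well were plated overnight, then exposed to compound for 5 hr at 37 C.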
# [4] = qHTS assay to identify small molecule agonists of the endoplasmic reticulum stress response signaling pathway (AID 1159516; active = well fitted activation curve with a large enough effect in the signal ratio in the repeat runs, not every such curve was filed as active; the % refers to the signal ratio)
# Method in brief: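 Ratiometric FRET readout (405 nm excitation; 460 and 530 nm emission) of a beta-lactamase gene driven by the ER stress response element, after 2 hr substrate loading. HeLa ESRE-bla cells were seeded overnight and treated with compounds for only 5 hr at 37 C.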
# [5] = qHTS assay to identify small molecule agonists of the endoplasmic reticulum stress response signaling pathway - cell viability counter screen (AID 1159517; calls by dose curve; note: series mostly up to about 61 µM; nearly all actives have a fitted effect of over 50% in size)
# Method in brief: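 ESRE-bla HeLa cells (1,500/well) were plated overnight at 37 C and exposed to compounds for 5 hr. After the 2 hr beta-lactamase substrate read, CellTiter-Glo went into the same wells, and luminescence was read after 30 min at room temperature.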
# [6] = qHTS assay to identify small molecule antagonists of the retinoid-related orphan receptor gamma (ROR-gamma) signaling pathway - cell viability counter screen (AID 1159520); note: nearly all actives have a fitted effect of over 50% in size
# Method in brief: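 Cytotoxicity was read from cellular ATP (CellTiter-Glo luminescence) after 16 hr at 37 C with 1 uM doxycycline induction. The inducer was added 2 hr after compound transfer to Tet-on ROR gamma CHO cells.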
# [7] = target: Nuclear receptor ROR-gamma (Homo sapiens) (UniProt P51449); assay: qHTS assay to identify small molecule antagonists of the retinoid-related orphan receptor gamma (ROR-gamma) signaling pathway (AID 1159521; note: nearly all actives have a fitted effect of over 50% in size; note: potency is the fitted concentration of half-maximal effect)
# Method in brief: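 Cells were plated, rested 4 h at 37 C, exposed to compounds for 2 h, then given 1 uM final doxycycline hyclate to induce RORγ expression. After 16 h, ONE-Glo luminescence from the ROR response element reporter was measured.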
# [8] = qHTS assay to identify small molecule agonists of the AP-1 signaling pathway - cell viability counter screen (AID 1159525; calls by dose curve; note: nearly all actives have a fitted effect of over 55% in size)
# Method in brief: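 Intracellular ATP by Cell Titer Glo luminescence (30 min, RT) in the same ME-180 AP-1-bla wells after the 5 h compound exposure at 37 °C. Normalised to tetra n-octyl ammonium bromide and DMSO controls.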
# [9] = qHTS assay to identify small molecule agonists of the AP-1 signaling pathway (AID 1159526; calls by dose curve)
# [10] = qHTS assay to identify small molecule agonists of the RXR signaling pathway - cell viability counter screen (AID 1159529)
# Method in brief: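 Steps: seed RXR-alpha-UAS-bla HEK 293T cells in assay medium containing 2% charcoal-stripped FBS; incubate 5 hr; add compounds in DMSO; incubate 16 hr at 37 C; after the bla read, add CellTiter-Glo and read luminescence at 30 min.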
# [11] = qHTS assay to identify small molecule antagonists of the retinoid acid receptor (RAR) signaling pathway - cell viability counter screen (AID 1159551); note: nearly all actives have a fitted effect of over 35% in size
# Method in brief: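 Cytotoxicity counter screen: ATP content quantified by CellTiter-Glo luminescence in C3RL4 cells treated 6 hr at 37 C with compound and retinol (1 uM final). Cells plated at 1,000/well and cultured overnight before dosing.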
# [12] = qHTS assay to identify small molecule antagonists of the retinoic acid receptor (RAR) signaling pathway (AID 1159552; note: nearly all actives have a fitted effect of over 50% in size)
# Method in brief: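 Retinol at 1 uM final stimulated RARE-luciferase expression in C3RL4 cells exposed to test compounds for 6 hr at 37 C. Reduced luminescence, read 30 min after detection reagent, indicated pathway antagonism.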
# [13] = qHTS assay to identify small molecule antagonists of the vitamin D receptor (VDR) signaling pathway - cell viability counter screen (AID 743225); note: nearly all actives have a fitted effect of over 50% in size
# Method in brief: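 HEK293T VDR-bla; cpd + 1a,25-(OH)2D3 3 nM final, 16 h 37C/5% CO2; B/G FRET substrate 2 h RT; then CellTiter-Glo 30 min RT, luminescence.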
# [14] = qHTS assay to identify small molecule agonists of the retinoic acid receptor (RAR) signaling pathway (AID 1159553); note: potency is the fitted concentration of half-maximal effect
# Method in brief: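 Luminescence was measured 30 min after luciferase reagent addition at room temperature. Before that, C3RL4 reporter cells (1,000 per well, plated overnight) were treated with compound for 6 hr at 37 C and 5% CO2.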
Compound,Potency [1],outcome [2],outcome [3],outcome [4],Potency [5],Potency [6],Potency [7],Potency [8],outcome [9],Potency [10],Potency [11],Potency [12],outcome [13],Potency [14]
C[C@]12CC[C@H]3[C@@H](CCC4=CC(=O)CC[C@@]43C)[C@@H]1CC[C@@H]2C(=O)O,inactive,inactive,inactive,inactive,inactive,inactive,inactive,inactive,inactive,inactive,inactive,inactive,–,–
CC(C(=O)c1ccccc1)N(C)C (stereo not given),inactive,inactive,inactive,inactive,inactive,inactive,inactive,inactive,inactive,inactive,inactive,–,–,–
CCOC(=O)CP(=O)(OCC)OCC,inactive,inactive,inactive,inactive,inactive,inactive,inactive,inactive,inactive,inactive,inactive,–,–,–
O=C(Nc1ccccc1)c1ccccc1I,inactive,inactive,inactive,inactive,inactive,inactive,inactive,inactive,inactive,inactive,inactive,inactive,inactive,–
[As]#[In],inactive,inactive,inactive,inactive,inactive,inactive,inactive,inactive,inactive,inactive,inactive,inactive,inactive,–
CCOP(=S)(OCC)Oc1nc(Cl)n(C(C)C)n1,inactive,inactive,inactive,inactive,inactive,inactive,inactive,inactive,inactive,inactive,inactive,inactive,–,–
CC1(C)CON(Cc2ccccc2Cl)C1=O,–,inactive,inactive,inactive,inactive,inactive,inactive,inactive,inactive,inactive,inactive,inactive,–,68.6 µM (active)
CCCCN(CCCCO)N=O,inactive,inactive,inactive,inactive,inactive,inactive,inactive,inactive,inactive,inactive,inactive,inactive,–,inactive
CN1CCN(C(=O)O[C@H]2c3nccnc3C(=O)N2c2ccc(Cl)cn2)CC1,inactive,inactive,inactive,inactive,inactive,inactive,inactive,inactive,inactive,inactive,inactive,inactive,inactive,inactive
CCOP(=S)(OCC)Oc1ncn(-c2ccccc2)n1,–,inactive,inactive,inactive,inactive,inactive,inactive,inactive,inactive,inactive,inactive,inactive,–,–
O=C(Nc1ccccc1)N(Cc1ccc(Cl)cc1)C1CCCC1,–,inactive,inactive,inactive,inactive,inactive,61.1 µM (active),inactive,inactive,inactive,inactive,–,–,–
N#CCCC#N,–,inactive,inactive,inactive,inactive,inactive,inactive,inactive,inactive,inactive,inactive,–,–,–
COc1cc2c(cc1OC)[C@@]13CCN4CC5=CCO[C@H]6CC(=O)N2[C@H]1[C@H]6[C@H]5C[C@H]43,inactive,inactive,inactive,inactive,inactive,inactive,inactive,inactive,inactive,inactive,inactive,inactive,inactive,–
CCN(CC)C(=O)[C@@H]1C=C2c3cccc4[nH]cc(c34)C[C@H]2N(C)C1,inactive,inactive,inactive,inactive,inactive,inactive,inactive,inactive,inactive,inactive,inactive,inactive,inactive,inactive
CCC/C(=N\OCC)C1=C(O)CC(CC(C)SCC)CC1=O (stereo not given),–,inactive,inactive,inactive,inactive,inactive,inactive,inactive,inactive,inactive,inactive,inactive,inactive,–
CCCCOC(=O)c1ccccc1C(=O)O,inactive,inactive,inactive,inactive,inactive,inactive,inactive,inactive,inactive,inactive,inactive,inactive,inactive,inactive
CCOc1nc(C(Cl)(Cl)Cl)ns1,inactive,inactive,inactive,inactive,inactive,inactive,inactive,inactive,inactive,inactive,inactive,inactive,inactive,inactive
NC(=S)C(N)=S,–,inactive,inactive,inactive,inactive,inactive,inactive,inactive,inactive,inactive,inactive,inactive,inactive,inactive
CCOP(=S)(OCC)Oc1cc(-c2ccccc2)on1,inactive,inactive,inactive,inactive,inactive,inactive,inactive,inactive,inactive,inactive,inactive,inactive,inactive,–
